Data on 6 molecules can be found in PubChem BioAssay (NCATS).

Records with an inconclusive call do not appear. Entries that show only a call come without a potency. Activity calls are given as the source filed them. The call rests on the fitted dose curve; in most records, active means well fitted inhibition curve with a large enough effect; inconclusive means small, poorly fitted or top-dose-only effect; inactive means flat fitted curve, though single readings scatter.

Chain of Calcium and integrin-binding protein 1 (Homo sapiens) (Q99828 whole entry, looked up): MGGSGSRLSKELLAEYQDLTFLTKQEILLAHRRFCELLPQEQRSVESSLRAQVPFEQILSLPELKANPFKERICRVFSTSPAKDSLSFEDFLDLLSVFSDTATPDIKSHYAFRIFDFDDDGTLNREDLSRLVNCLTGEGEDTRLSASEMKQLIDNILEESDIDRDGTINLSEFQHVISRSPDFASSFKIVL

The target in the experiment is Calcium and integrin-binding protein 1 (Homo sapiens) (UniProt Q99828). Put plainly: Primary qHTS for Identification of Calcium Integrin Binding Protein 1 (CIB1) Competitor (AID 1508620). Further: top concentration of the series differs between compounds. The note with it: CIB1-GST / FITC-alphaIIb peptide fluorescence polarization; series mostly up to 114 µM. Put shortly:
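Fluorescence polarization competition: GST-tagged CIB1 (1 uM final) preincubated with compound 15 min at room temperature, then FITC-labelled alphaIIb peptide (100 nM final) added. After 15 min at room temperature, polarization read at Ex 480/Em 540.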
For the molecule `O=C(NCc1nnc(C(=O)Nc2ccc(C(F)(F)F)cc2Cl)o1)c1ccccc1`, the Potency entry is “inactive”.
The result for `Cc1cccc(Cn2ncc3c4sc(C)cc4n(C)c3c2=O)c1` reads “inactive”; that for `CCOc1ccc(CCNC(=O)c2cc3sccc3n2C)cc1OCC`, “inactive”; that for `CC(=O)Nc1sc2c(c1-c1cccc3ccccc13)CCNC2`, “inactive”.
The result for `CC(=O)N1CCc2cc(-c3nc(NC(=O)Cc4ccc5c(c4)OCO5)sc3C)ccc21` reads “inactive”; that for `O=[N+]([O-])c1ccc(-c2nc(Nc3ccc(F)c(F)c3)c3ccccc3n2)cc1`, “inactive”.
